# Source: PubChem BioAssay AID1918 (Vanderbilt High Throughput Screening Facility, 2009)
# Out of some 130,000 compounds screened, about 2,500 (1.9%) were called active. The full list was thinned out, with actives kept by preference. Values without a mark were called inactive.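 The calls were made as follows: active = signal ratio slope over the read window, or its plate-corrected B-score, at least 3 SD from the plate mean, either direction; inactive = the rest.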
# Biological target: ATP-sensitive inward rectifier potassium channel 1 (Homo sapiens) (UniProt P48048)
# Sequence (P48048 whole entry, looked up): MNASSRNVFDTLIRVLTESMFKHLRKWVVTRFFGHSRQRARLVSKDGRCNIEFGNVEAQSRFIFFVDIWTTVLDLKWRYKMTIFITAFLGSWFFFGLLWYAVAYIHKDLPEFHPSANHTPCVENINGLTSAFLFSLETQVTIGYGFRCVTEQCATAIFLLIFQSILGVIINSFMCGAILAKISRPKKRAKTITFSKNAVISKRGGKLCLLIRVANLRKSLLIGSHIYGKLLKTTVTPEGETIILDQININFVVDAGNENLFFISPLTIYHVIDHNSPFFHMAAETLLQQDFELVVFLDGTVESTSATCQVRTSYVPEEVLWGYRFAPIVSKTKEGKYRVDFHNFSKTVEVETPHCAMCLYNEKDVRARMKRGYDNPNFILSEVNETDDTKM
# Test: ROMK potassium channel modulators, primary screen, cell-based, thallium flux, MLSMR library (AID 1918);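 also: B-score of the F/F0 ratio slope over 7 to 12 s after thallium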
# Conditions: Tet-inducible ROMK, thallium flux fluorescence; at 10 µM; actives lie on both sides
row,Compound,B-score
1,COc1ccc(S(=O)(=O)NCC2CCCN(C(=O)c3occc3C)C2)cc1 (configuration not stated),-0.286
2,CCCCCOC(=O)c1ccc(N2C(=O)C3C4C=CC(C4)C3C2=O)cc1 (configuration not stated),-0.208
3,CS(=O)(=O)N(CC(=O)N/N=C/c1ccccn1)c1ccc(Oc2ccccc2)cc1,-0.000176
4,Nc1ncnc(Nc2cccc(Cl)c2Cl)n1,-0.357
5,O=C(CSc1nnnn1-c1ccc(O)cc1)N1N=C(c2ccc3ccccc3c2)CC1c1ccccc1 (configuration not stated),0.13
6,O=C(NCCCN1CCOCC1)c1ccccc1NS(=O)(=O)c1ccc(F)cc1,0.243
7,CN(C)/C=C(/C(=O)c1ccccc1)S(=O)(=O)c1ccc(Cl)cc1,-0.0973
8,O=C(NC(=O)N1CCOCC1)c1ccccc1,0.751
9,COc1ccc2c(c1)CCC/C2=N\OC(=O)c1ccccc1F,-0.245
10,CCn1cc(CN2CCCC(CNS(=O)(=O)Cc3ccccc3)C2)cn1 (configuration not stated),-1.12
11,COC(=O)Cn1cc(/C=C/[N+](=O)[O-])c2ccccc21,-8.61 (active)
12,COc1cc2nc(CN(C)Cc3ccc(F)cc3)[nH]c(=O)c2cc1OC,0.927
13,CCOC(=O)c1sc(NC(=O)COc2ncnc3ccccc23)c(C(=O)OCC)c1C,0.196
14,CCCC(=O)NC(=S)Nc1ccc(CN2CCOCC2)cc1,0.069
15,O=C(CN1C(=O)NC2(CCCCCC2)C1=O)NC1CC1,-0.159
16,Cc1cccc(-n2c(SCC(=O)Nc3cccc(S(=O)(=O)NC4=NCCCCC4)c3)nc3ccccc3c2=O)c1C,-5.4 (active)
17,O=C(Cc1ccc(Br)cc1)N1CCN(c2ccccn2)CC1,-2.13 (active)
18,CC(=O)c1cccc(CN2CCC(CO)(Cc3ccccc3)CC2)c1,-0.319
19,Cc1nc(NCCN)c(C#N)c2c1COC(C)(C)C2,0.0226
20,CS(=O)(=O)c1ccc(Cl)c(NC(=O)Nc2ccccc2)c1,-8.31 (active)
21,CC1=NN(Cc2ccccc2)C(=O)/C1=C/c1ccc(N(C)C)cc1,-0.804

row,Compound,B-score
1,Fc1cccc(CSc2nnc3ccc(-c4ccncc4)nn23)c1,1.92
2,Cc1nc(COc2cccc(Cl)c2)sc1C(=O)/C=C/N(C)C,-0.0177
3,CCOC(=O)N1CCN(C(=O)c2ccccc2N(Cc2ccccc2)S(=O)(=O)c2ccc(OC)cc2)CC1,2.44
4,O=C1/C(=C\c2ccccc2Cl)SC(=S)N1CCC(=O)N1CCCc2ccccc21,-0.502
5,COc1ccc(NC(=O)C(C)SCc2ccccc2)cc1 (configuration not stated),0.339
6,CCS(=O)(=O)c1ccc(C(=O)NC)c(Cl)c1Cl,0.613
7,CCOC(=O)Cc1csc(NC(=O)Nc2ccccc2)n1,0.0709
8,Cc1cc(C)c2[nH]c(=O)c(C(c3nnnn3Cc3ccc4c(c3)OCO4)N3CCCC3)cc2c1 (configuration not stated),-1.8
9,N#C/C(=C\C1=C(N2CCOCC2)C(=C\c2ccccc2)/CC1)C(=O)Nc1ccccc1F,-3.73 (active)
10,NC1=NC(=O)C(Cc2cccc(Cl)c2)S1 (configuration not stated),-2.18
11,O=C(Nc1ccccc1Cl)c1ccc2nsnc2c1,-0.621
12,CCSc1sc(CC)cc1C=O,4.04 (active)
13,O=C1CN(C(=O)COC(=O)c2cnc(Cl)c(Cl)c2)c2ccccc2N1,-0.857
14,CN(C)c1ccc(/C=N\S(=O)(=O)c2ccccc2)cc1,0.722
15,O=C(Nc1ccccc1F)c1ccccc1-c1ccc(C(F)(F)F)cc1,0.0696
16,O=C1CC(=O)Nc2cc(S(=O)(=O)N3CCN(c4cccc(C(F)(F)F)c4)CC3)ccc2N1,-0.0476
17,Cn1c(-c2ccccc2)c[n+]2c1CCCCC2,0.591
18,COc1ccc(C(CC(=O)O)NC(=O)Cc2ccccc2)cc1 (configuration not stated),-0.208
19,COCCNC(=O)c1ccc(-n2c(SCc3cccnc3)nc3ccccc3c2=O)cc1,-0.255
20,Cc1c(NC(=O)Nc2ccccc2)cccc1[N+](=O)[O-],1.03
21,COc1cccc(NC(=O)CC2C(=O)NCCN2C(=S)Nc2ccc(F)cc2)c1 (configuration not stated),-0.0401

row,Compound,B-score
1,Cc1ccccc1-n1nc(SCC(=O)O)sc1=S,-0.00827
2,Cc1ccc(S(=O)(=O)Nc2nc(N)n(-c3ccccc3)n2)cc1,0.00772
3,Cc1ccc(N2C(=O)C3CC3C2=O)cc1 (configuration not stated),1.41 (active)
4,NC(=O)c1ccccc1N(Cc1ccccc1)S(=O)(=O)c1ccccc1,3.2 (active)
5,CC(Sc1nnnn1C1CCCCC1)C(=O)O (configuration not stated),0.253
6,CCC1(C)Cc2c(sc3[nH]c(=S)n(Cc4ccccc4)c(=O)c23)CO1 (configuration not stated),5.27 (active)
7,O=C(Nc1ccccc1-c1ccccc1)c1cccs1,-3.72 (active)
8,O=C(COc1ccccc1)Nc1ccc(N2CCN(C(=O)c3cccs3)CC2)cc1,-0.916
9,CN(C)CC(O)COc1ccc(C(C)(C)c2ccc(OCC(O)CN(C)C)cc2)cc1 (configuration not stated),-0.0221
10,CCOc1ccc(Br)cc1S(=O)(=O)N1CCC(C(=O)O)CC1,-0.0303
11,CCOc1ccccc1C1C(C(=O)OC)=CN(C)C=C1C(=O)OC,-3.43 (active)
12,Cc1ccc(C(=O)N2CCN(S(=O)(=O)N3CCOCC3)CC2)cc1,-0.0164
13,Cc1cccc(N(CC(O)CN(C)C)S(=O)(=O)c2ccccc2)c1 (configuration not stated),0.476
14,Cc1cccn2c(=O)c3cc(C#N)c(=O)n(CCCN4CCOCC4)c3nc12,0.896
15,CCC(=O)Nc1ccc(Nc2nc(Cl)nc(Nc3ccc(NC(=O)CC)cc3)n2)cc1,0.00778
16,CC(C)(C)n1nnnc1C(c1ccc2ncccc2c1)N1CCSCC1 (configuration not stated),-0.18
17,Cc1nn(CC(=O)Nc2ccc3c(c2)OCO3)c(C)c1[N+](=O)[O-],0.634
18,CN(C)C(=O)c1cccn(Cc2cccc(C(F)(F)F)c2)c1=O,0.481
19,C/C(Cc1ccccc1)=N\NC(=O)CNC(=O)c1ccccc1Cl,0.223
20,CCCCNC(=O)c1ccc(-n2c(=S)[nH]c3ccccc3c2=O)cc1,0.371
